Assay results as given in the supplement of paper PMC10849652.
About 7,900 targets were measured; listed, in parts, are those with a hit and a random draw of the rest. About 0.6% of all pairs of compound and target were hits. A number with no mark means an inactive call.

Key:
Assay in all cases: log2 fold change, soluble protein after heating vs DMSO (PISA); higher = thermal stabilisation; K562 cells, 10 uM, 30 min; active = over 0.2 and 3.5 SD of the protein, either way, in both replicates (recomputed)
[1] = compound: C#Cc1cccc(Nc2ncnc3cc(OCCOC)c(OCCOC)cc23)c1 [erlotinib]
Summary of the method: (§1)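 Quantification of soluble protein used TMTpro 16plex LC-MS/MS, with channel sums equalised. Samples were the supernatant after 21,000xg for 90 min of pooled aliquots from K562 cells (2×10^6 cells/mL) treated with 10 μM compound for 30 min, heated for 3 min over 48°C-58°C, and extracted in PBS with 0.5% NP-40 at 4°C. Values, from duplicates, describe thermal stability against control samples on a log2 fold-change scale.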

[2] = compound: C/C(=N\NC(=O)C1=CC(=CC=C1)S(=O)(=O)N2CCOCC2)/C3=C(C=CC(=C3)Cl)O
Summary of the method: as §1

[3] = compound: C1=CC(=C(C=C1Cl)C2=NC3=NC=CN=C3C(=N2)NC4=CC=NC=C4)F
Summary of the method: as §1

[4] = compound: C1=CC(=CC=C1C2=NC3=C(N2)C=C(C=C3)C(=O)N)OC4=CC=C(C=C4)Cl
Summary of the method: as §1

[5] = compound: C1=CC2=C(C=CC(=C2)/C=C\3/C(=O)NC(=NCC4=CC=CS4)S3)N=C1
Summary of the method: as §1

[6] = compound: C1=CC2=NC=CN=C2C=C1/C=C/3\C(=O)NC(=O)S3
Summary of the method: as §1

[7] = compound: C1=CC=C2C(=C1)C3=NNC4=CC=CC(=C43)C2=O
Summary of the method: as §1

[8] = compound: C1CCN(C1)C(=O)NC2=CC=CC(=C2)NC3=NC=C(C(=N3)NCCC4=CN=CN4)Br
Summary of the method: as §1

[9] = compound: C1CN(CCC1(CC2=CC=C(C=C2)Cl)N)C3=NC=NC4=C3C=CN4
Summary of the method: as §1

[10] = compound: C1=CC=C(C=C1)C2=NC(=C(N2)C3=CC=NC=C3)C4=CC(=C(C=C4)Cl)O
Summary of the method: as §1

UniProt Q93050, sequence (Q93050 whole entry, looked up): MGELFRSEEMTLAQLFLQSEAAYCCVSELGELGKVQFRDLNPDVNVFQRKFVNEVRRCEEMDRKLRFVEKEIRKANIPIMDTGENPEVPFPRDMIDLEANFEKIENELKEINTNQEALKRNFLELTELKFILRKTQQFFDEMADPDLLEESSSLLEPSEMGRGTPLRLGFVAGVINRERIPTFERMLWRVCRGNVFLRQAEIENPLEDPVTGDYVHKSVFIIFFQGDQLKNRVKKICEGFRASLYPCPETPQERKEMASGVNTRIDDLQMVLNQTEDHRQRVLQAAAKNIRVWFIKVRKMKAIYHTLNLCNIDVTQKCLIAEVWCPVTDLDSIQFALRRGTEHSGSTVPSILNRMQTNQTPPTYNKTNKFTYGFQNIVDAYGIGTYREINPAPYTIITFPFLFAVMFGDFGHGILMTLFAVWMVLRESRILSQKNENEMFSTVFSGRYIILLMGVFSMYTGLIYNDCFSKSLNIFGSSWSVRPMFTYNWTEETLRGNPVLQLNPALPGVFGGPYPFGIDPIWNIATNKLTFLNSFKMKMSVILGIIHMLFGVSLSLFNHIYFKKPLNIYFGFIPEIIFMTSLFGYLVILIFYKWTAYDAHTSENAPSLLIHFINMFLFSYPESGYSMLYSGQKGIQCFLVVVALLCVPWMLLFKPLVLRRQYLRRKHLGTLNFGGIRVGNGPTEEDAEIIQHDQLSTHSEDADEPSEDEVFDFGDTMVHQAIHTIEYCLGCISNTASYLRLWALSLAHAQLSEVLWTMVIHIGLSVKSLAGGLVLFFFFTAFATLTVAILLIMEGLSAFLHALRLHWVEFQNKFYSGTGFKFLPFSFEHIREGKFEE
UniProt P54709, sequence (P54709 whole entry, looked up): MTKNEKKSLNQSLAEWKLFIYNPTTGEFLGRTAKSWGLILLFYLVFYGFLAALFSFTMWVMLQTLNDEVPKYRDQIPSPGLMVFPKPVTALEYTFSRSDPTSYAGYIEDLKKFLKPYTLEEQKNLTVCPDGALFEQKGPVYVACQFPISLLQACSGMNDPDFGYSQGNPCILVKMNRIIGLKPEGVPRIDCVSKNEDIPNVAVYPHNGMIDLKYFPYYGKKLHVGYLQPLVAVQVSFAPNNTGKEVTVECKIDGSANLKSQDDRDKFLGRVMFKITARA
UniProt Q13733, sequence (Q13733 whole entry, looked up): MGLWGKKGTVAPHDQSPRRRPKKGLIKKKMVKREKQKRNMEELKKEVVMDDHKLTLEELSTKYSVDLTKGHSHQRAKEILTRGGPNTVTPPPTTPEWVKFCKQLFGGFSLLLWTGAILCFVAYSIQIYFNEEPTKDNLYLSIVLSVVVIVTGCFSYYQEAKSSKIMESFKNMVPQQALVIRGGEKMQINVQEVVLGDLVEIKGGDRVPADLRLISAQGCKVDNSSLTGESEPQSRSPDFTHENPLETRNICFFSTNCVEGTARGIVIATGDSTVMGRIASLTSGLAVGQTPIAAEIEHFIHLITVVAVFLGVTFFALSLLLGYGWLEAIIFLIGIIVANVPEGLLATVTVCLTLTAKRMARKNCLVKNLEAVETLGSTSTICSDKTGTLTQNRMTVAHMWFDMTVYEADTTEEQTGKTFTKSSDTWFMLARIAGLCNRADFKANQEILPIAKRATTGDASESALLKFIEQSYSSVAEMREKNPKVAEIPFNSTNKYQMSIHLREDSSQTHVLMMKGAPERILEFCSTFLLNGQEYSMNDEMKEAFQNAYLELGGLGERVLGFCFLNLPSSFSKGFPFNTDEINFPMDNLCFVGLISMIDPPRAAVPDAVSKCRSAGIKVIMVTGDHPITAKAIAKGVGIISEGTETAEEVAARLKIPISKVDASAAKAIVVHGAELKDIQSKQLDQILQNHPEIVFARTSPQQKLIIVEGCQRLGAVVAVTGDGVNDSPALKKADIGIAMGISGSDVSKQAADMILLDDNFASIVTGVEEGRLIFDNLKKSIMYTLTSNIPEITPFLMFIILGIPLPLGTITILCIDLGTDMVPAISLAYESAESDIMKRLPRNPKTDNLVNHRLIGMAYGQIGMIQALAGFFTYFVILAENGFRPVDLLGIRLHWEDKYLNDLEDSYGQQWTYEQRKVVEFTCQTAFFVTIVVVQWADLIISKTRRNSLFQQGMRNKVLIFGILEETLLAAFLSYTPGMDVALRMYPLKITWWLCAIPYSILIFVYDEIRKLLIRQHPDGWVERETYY
UniProt Q96G97, sequence (Q96G97 whole entry, looked up): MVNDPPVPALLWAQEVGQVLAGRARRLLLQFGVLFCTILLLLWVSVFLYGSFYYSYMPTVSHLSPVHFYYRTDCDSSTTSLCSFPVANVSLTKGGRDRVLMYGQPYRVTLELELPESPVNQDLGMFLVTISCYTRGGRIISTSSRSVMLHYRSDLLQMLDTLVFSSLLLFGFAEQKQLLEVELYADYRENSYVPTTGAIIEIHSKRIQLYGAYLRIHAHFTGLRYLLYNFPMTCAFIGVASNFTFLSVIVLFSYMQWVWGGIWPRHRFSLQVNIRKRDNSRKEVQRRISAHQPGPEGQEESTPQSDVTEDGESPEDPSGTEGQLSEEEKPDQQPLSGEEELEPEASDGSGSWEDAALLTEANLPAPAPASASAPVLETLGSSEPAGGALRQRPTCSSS
UniProt P00966, sequence (P00966 whole entry, looked up): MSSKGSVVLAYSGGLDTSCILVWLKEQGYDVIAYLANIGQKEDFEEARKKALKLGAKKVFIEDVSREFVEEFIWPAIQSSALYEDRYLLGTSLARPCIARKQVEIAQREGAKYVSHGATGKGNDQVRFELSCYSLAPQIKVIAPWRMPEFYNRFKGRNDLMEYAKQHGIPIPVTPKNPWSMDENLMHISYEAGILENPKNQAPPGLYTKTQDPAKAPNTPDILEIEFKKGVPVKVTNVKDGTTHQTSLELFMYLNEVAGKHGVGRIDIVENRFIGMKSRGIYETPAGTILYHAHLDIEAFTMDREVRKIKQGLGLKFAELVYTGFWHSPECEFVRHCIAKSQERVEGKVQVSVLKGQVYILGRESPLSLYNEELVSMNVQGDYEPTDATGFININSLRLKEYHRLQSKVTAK
UniProt Q5JTZ9, sequence (Q5JTZ9 whole entry, looked up): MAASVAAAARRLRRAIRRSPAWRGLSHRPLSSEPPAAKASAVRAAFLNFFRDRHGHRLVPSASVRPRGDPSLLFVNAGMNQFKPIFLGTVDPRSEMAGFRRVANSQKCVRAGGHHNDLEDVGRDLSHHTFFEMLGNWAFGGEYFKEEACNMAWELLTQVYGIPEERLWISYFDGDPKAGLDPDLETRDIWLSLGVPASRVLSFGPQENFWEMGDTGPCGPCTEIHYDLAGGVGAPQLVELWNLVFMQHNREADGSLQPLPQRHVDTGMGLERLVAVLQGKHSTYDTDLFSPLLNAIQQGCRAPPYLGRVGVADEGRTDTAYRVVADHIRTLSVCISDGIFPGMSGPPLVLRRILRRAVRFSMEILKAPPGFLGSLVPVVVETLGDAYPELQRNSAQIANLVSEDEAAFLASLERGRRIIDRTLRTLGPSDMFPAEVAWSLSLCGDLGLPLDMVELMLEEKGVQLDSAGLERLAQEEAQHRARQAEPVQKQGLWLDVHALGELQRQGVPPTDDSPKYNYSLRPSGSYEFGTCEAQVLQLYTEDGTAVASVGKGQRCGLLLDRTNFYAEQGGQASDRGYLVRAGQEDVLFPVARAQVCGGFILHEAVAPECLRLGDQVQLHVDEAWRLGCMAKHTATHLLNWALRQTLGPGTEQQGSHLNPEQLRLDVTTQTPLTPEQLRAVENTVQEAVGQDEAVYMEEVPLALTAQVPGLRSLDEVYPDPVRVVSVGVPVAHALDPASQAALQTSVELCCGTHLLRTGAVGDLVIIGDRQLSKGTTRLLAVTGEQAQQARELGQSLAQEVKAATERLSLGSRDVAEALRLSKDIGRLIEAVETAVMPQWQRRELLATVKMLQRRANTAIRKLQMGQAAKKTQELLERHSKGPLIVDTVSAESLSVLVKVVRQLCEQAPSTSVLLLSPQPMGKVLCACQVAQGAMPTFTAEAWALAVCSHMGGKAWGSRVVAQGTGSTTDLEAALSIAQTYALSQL
UniProt Q9UBL3, sequence (Q9UBL3 whole entry, looked up): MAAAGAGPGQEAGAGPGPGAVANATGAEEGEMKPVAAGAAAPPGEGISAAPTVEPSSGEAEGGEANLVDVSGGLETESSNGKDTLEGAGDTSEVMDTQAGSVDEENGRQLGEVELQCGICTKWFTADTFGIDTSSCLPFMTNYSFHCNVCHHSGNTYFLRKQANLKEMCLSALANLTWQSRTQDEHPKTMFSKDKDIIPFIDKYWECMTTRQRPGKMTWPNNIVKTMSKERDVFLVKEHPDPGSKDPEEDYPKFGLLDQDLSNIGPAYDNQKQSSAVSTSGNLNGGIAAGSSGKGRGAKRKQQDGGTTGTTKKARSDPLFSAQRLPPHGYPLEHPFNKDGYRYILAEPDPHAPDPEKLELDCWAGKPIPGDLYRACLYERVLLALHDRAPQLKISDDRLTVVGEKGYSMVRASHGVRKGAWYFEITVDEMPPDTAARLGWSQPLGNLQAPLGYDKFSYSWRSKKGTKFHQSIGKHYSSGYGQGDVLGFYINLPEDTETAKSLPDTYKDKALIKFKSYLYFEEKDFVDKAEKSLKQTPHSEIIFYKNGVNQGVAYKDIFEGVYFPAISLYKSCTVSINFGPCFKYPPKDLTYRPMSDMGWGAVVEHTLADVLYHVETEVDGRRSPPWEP
UniProt P42025, sequence (P42025 whole entry, looked up): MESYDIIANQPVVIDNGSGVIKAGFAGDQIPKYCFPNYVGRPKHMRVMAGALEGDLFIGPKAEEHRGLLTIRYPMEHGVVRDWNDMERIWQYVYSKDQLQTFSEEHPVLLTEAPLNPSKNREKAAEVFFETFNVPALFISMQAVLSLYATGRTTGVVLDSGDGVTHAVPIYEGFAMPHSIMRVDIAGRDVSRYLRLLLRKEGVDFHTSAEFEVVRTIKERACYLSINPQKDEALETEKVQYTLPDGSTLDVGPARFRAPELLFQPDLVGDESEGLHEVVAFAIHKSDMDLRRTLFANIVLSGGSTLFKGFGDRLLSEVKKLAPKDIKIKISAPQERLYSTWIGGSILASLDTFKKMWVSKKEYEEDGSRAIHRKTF

Target	log2 fold change [1]	log2 fold change [2]	log2 fold change [3]	log2 fold change [4]	log2 fold change [5]	log2 fold change [6]	log2 fold change [7]	log2 fold change [8]	log2 fold change [9]	log2 fold change [10]
BSCL2 isoform 4 (UniProt Q96G97)	-0.024	0.088	-0.016	0.052	0.06	-0.012	-0.045	0.045	-0.001	
ATP6V0A1 isoform 3 (UniProt Q93050)	-0.086	-0.041	-0.176	0.061	0	-0.008	0.052	-0.066	-0.195	-0.232
ACSL4 (UniProt O60488)	0.16	0.02	-0.021	0.727 (active)	0.13	0.024	0.357 (active)	-0.058	-0.002	0.226
ATG4B isoform 2 (UniProt Q9Y4P1)	-0.008	0.078	0.017	0.178	0.118	0.089	-0.046	-0.087	-0.033	0.143
AK6 (UniProt Q9Y3D8)	0.105	0.108	0.007	-0.157	0.194	0.025	-0.027	-0.041	-0.085	0.046
ASS1 (UniProt P00966)	0.059	0.301 (active)	-0.05	0.008	-0.003	0.036	0.118	0.103	-0.037	0.012
AAMP (UniProt Q13685)	0.025	-0.032	0.006	-0.003	0.042	0.074	0.003	-0.006	0.085	-0.007
BRAF (UniProt P15056)	0.031	0.057	0.034	0.007	0.08	-0.012	-0.054	-0.088	0.024	
ATRN (UniProt O75882)	0.006	0.037	-0.113	-0.148	0.098	0.04	-0.166	-0.052	0.018	
ASH2L (UniProt Q9UBL3)	-0.021	0.025	0.019	-0.062	-0.012	0.022	-0.029	-0.004	0.052	0.001
BRD8 (UniProt Q9H0E9)	-0.057	-0.036	-0.067	0.068	-0.005	0.037	-0.064	0.016	-0.058	-0.074
AFG1L (UniProt Q8WV93)	0.053	0	0.076	-0.083	0.065	0.041	-0.042	0.058	-0.004	-0.204
ACTR1B (UniProt P42025)	-0.13	-0.048	-0.145	0.041	0.02	0.002	-0.017	-0.02	0.011	-0.037
BST2 (UniProt Q10589)	-0.018	0.026	-0.046	0	0.009	0.024	-0.013	0.066	-0.063	-0.062
ABCC5 (UniProt O15440)	-0.027	0.035	0.064	-0.004	0.059	-0.048	-0.071	-0.037	0.129	-0.014
ARHGAP25 isoform 4 (UniProt P42331)	0.07	0.165	0.109	-0.284	0.042	-0.192	-0.062	0.052	-0.147	
ARFRP1 (UniProt Q13795)	-0.018	-0.017	0.096	0.008	0.12	0.048	0.015	-0.013	0.032	0.057
ATP1B3 (UniProt P54709)	-0.016	-0.004	-0.002	-0.019	-0.021	0.023	-0.052	-0.024	0.048	0.057
ATP1A4 (UniProt Q13733)	-0.076	0.033	0.183	0.046	-0.051	0.063	-0.112	-0.009	-0.015	-0.003
AGAP3 isoform 4 (UniProt Q96P47)	0.11	0	-0.078	-0.062	0.017	0.183	-0.082	-0.075	0.127	-0.024
AARS2 (UniProt Q5JTZ9)	0.148	-0.035	0.058	-0.019	0.083	0.011	0.021	-0.003	0.021	0.025
ATG9A (UniProt Q7Z3C6)	0.044	0.03	0.057	-0.003	0.047	0.021	-0.005	-0.026	-0.023	0.045
ARPP19 (UniProt P56211)	-0.01	0.003	0.076	-0.032	-0.061	0.041	0.014	-0.024	-0.018	0.026
